In all, about 65,000 compounds went through this assay and about 2,100 (3.2%) showed an effect of 50% or more. The median lay at about -52%. Shown is part of a subset that was picked to be rich in strong results.
Tested on: Plasmodium falciparum
Assay: Screen against P. falciparum Asexual Blood Stage (ABS), at 5uM
Assay type: functional, Dd2
Settings: tested at 5 uM

SMILES | INHIBITION [%]
Cc1ccc(CN2CCOCC3(CCN(Cc4cccs4)C3)C2)o1 (stereo not given) | 41.9
CC(C)Cc1ncc2c(n1)CN(c1cc(NCCO)nc(N)n1)C2 | -42.2
Cc1nc(CN2CCc3nc(NC(C)C)nc(C)c3C2)cs1 | -19.1
c1cnnc(N2CCCC(NCc3nc(-c4ccco4)no3)C2)c1 (stereo not given) | -78.3
CCCS(=O)(=O)N1C[C@H]2CC[C@@H](C1)N(Cc1cscn1)C2=O | -60
COc1cc(N2CCC3(CC(=O)N(Cc4csc(C)n4)C3)C2)ncn1 (stereo not given) | -10.7
Cc1ccc(OCC(=O)NS(=O)(=O)c2cccnc2)cc1C | -19.2
COc1ccc2c(c1)OCC(CNc1cc(N)nc(SC)n1)C2 (stereo not given) | -50.7
Cc1noc(C)c1CN1CCN(C(C)c2nc(C3CC3)no2)CC1 (stereo not given) | -77.5
COc1ccc(NS(=O)(=O)C=c2[nH]c(=O)n3cccc3c2=O)cc1Cl | -76.2
CC(C)(C)c1cc(C(=O)NCCN2CCCS2(=O)=O)[nH]n1 | 34.4
O=C1NC(c2ccccc2)=N[C@@]12CC[C@@H]1CN(Cc3ccccc3)C[C@@H]12 | 42.6
CC(C)(C)n1ncc(NCc2ccccc2)c(Cl)c1=O | -43.4
O=C1CC2(CCCNC2)C(=O)N1Cc1ccc(Cl)cc1 (stereo not given) | 51.8
CN(C)CCn1ccnc1C1CCN(c2cc(N)nc(N)n2)CC1 | -90.3
CC1CCN(CCNC(=O)c2ccn(-c3ccccc3)n2)CC1 | 24
Cn1ccnc1CN1CCC2(CC1)COCCN(c1ncccn1)C2 | -9.16
CCN1CCN2CCCN(S(=O)(=O)c3ccc(S(C)(=O)=O)cc3)C2C1=O (stereo not given) | 20.7
Cn1cnc2c1C(COCc1ccccc1)N(Cc1ccncc1)CC2 (stereo not given) | 51.6
NC(=O)c1ccn(COc2ccccc2Cl)n1 | -63.1
O=C(CCN1CCCO1)N1CC[C@@H](c2ccc3ccccc3c2)[C@H](O)C1 | 15.7
O=C(CCc1ccccc1)NCC1CCN(Cc2ccsc2)CC1 | 19.8
CC(C)Oc1cccc(CN2CCC(C(C)N3CCOCC3)CC2)c1 (stereo not given) | 55.8
CN1CCN(C[C@@H]2CN(C(=O)c3ccccc3C#N)C[C@@H]2CO)CC1 | -106
Fc1ccc(CN2CCOCC3(CCN(Cc4nccs4)C3)C2)cc1 (stereo not given) | 0.38
O=C(c1ccoc1)N1CCO[C@]2(CCC[C@@H]2COCc2cccnc2)C1 | -54.6
CCN(Cc1nc(COC)no1)C(=O)CCn1c(C)cc2ccccc21 | 10

SMILES | INHIBITION [%]
CCc1nccn1CCC(=O)N1C[C@@H]2CC[C@H]1CN(C(=O)N(C)C)C2 | -28.8
Cn1ccnc1CN1CCC(F)(F)C2(CCN(c3cnccn3)C2)C1 (stereo not given) | -1.72
COc1ccc(OC)c(-n2nnnc2SCC2CCCN(C)C2)c1 (stereo not given) | 42.8
Cc1nc(C(=O)NC2CCN(CCOc3ccc(Br)cc3)CC2)cs1 | 50
c1ccc(CN2CCn3c(Cn4cncn4)cnc3C2)nc1 | -53.9
COc1ccccc1N1CCN(C(=O)c2ccnc(N(C)C)c2)CC1 | 41.8
COCc1cccc(CNCc2c(C(C)C)nn(C)c2N(C)C)c1 | 36.5
CC(C)N(C)Cc1cnc2n1CCN(C(=O)c1cccs1)C2 | 62.6
CC(=O)N1CCN(C(=O)C[C@@H]2C[C@@H](C(C)C)[C@H](CC#N)C=C2C)CC1 | 53.5
O=C(C1CCCC1)N1C[C@@H](c2ccsc2)[C@@H]2CN(C3CCCC3)CC[C@@H]21 | 54.7
CC(C)c1ccc(NC(=O)Cn2cc(I)cn2)cc1 | -19
CN([C@@H]1CC[C@@H](N2CCOCC2)[C@@H]1O)S(=O)(=O)c1ccccc1 | -97.1
O=C(Cn1nc(-c2ccc(F)cc2)oc1=O)NCc1ccncc1 | -63.3
COCc1cn(C2CCN(CCC(C)c3ccccc3)CC2)nn1 (stereo not given) | -46.3
Cc1nn(C)cc1-c1ccnc(N(C)Cc2noc(C(C)C)n2)n1 | -32.2
COc1cccc(CN2C[C@@H]3COC[C@]3(COc3cccnc3)C2)c1 | 16.9
Cc1nccn1CCC1CCCCN1Cc1ccc2c(c1)OCCO2 (stereo not given) | 46.4
COCC(=O)N1CCC2(CCC2NS(=O)(=O)c2ccccc2)CC1 (stereo not given) | -23.9
Cc1cc(C[C@@H]2CCC[C@H]2NCc2ccccc2C)on1 | 65.1
CC(C)CN1CCN(C(=O)CCn2cccn2)CC1 | 67.8
CCN(CC)c1ccc(NS(=O)(=O)c2cccnc2)cn1 | 59.3
CCS(=O)(=O)c1ncc(CN(C)C)n1Cc1ccccc1 | -37.3
Cc1cnn(CC2CCCN2Cc2nnc(C3CC3)n2C)c1 (stereo not given) | -100
CCCN(CCC)c1ncc(S(=O)(=O)c2ccc(OC)cc2)c(N)n1 | 67.6
CSC1(CNC(=O)NC(C)c2ccc(F)cc2)CCOCC1 (stereo not given) | -162
Cc1csc(N2CCN(C3CCc4ccccc4C3)CC2)n1 (stereo not given) | -22.1
CN(C)C1Cc2ccccc2N(S(=O)(=O)c2ccccc2C#N)C1 (stereo not given) | 56.6

SMILES | INHIBITION [%]
CC(Cn1cccn1)NCc1cnc(N2CCCC2)nc1 (stereo not given) | -141
CCc1nc(C2CCCN2Cc2cc(C)nc3ccccc23)no1 (stereo not given) | -64.8
CN(Cc1cccnc1)[C@@H]1CN(Cc2cnn(C)c2)[C@@H]2CCCO[C@H]12 | -11.9
c1ccc(-c2cc(CNCCN3CCCC3)c3nnnn3c2)cc1 | -1.88
COc1ncccc1CNC(=O)c1c(C)oc(C)c1C | 32.4
O=C(NC1CCN(CC2CC2)C1)N1CCC(OC2CCCCC2)CC1 (stereo not given) | 55
O=C1NCC2(CCC(C(=O)N3CCC(O)CC3)CC2)Oc2ccccc21 (stereo not given) | -99.2
Cc1ccc2c(c1)CCC2NCc1c(C)nn(C)c1N1CCOCC1 (stereo not given) | 64.2
Cc1nn(CC(F)F)c2c1c(C(F)F)cc(=O)n2CC(=O)O | -111.45
CCOC(=O)N1CCCC2(CCN(Cc3ccccc3C#N)C2)C1 (stereo not given) | -71.9
Cc1nc(C)n(CC2CCCN2Cc2nc(-c3ccco3)no2)n1 (stereo not given) | -131
CCc1ncc2c(n1)CN(CC(=O)Nc1ccc(Cl)cn1)CC2 | 59.4
CN(C)C(=O)CN1C(=O)CCC12CCN(Cc1ccc(F)cc1)CC2 | -99.9
CC(=O)N(c1ccc(C)cc1)c1nc(CN2CCCCC2C)cs1 (stereo not given) | 61.8
CN(C(=O)Cc1ccccc1F)C1CCN(c2ccccn2)CC1 | -73.8
Cc1ccc(CN2CCC3(C2)C(=O)N(CC2CC2)c2ccccc23)s1 (stereo not given) | -74.8
Cc1cccc(NC2CCc3c2[nH]c(=O)n(C2CCCCC2)c3=O)c1C (stereo not given) | -28.8
N#CC1(C(=O)N2C[C@H](Nc3ncccn3)[C@@H](C3CC3)C2)CCOCC1 | -92.4
CCN1CCC(CNCc2c[nH]nc2C(C)(C)C)C1 (stereo not given) | -143
Cc1ccc(N2C[C@H]3CCC[C@@H](CN(C)C)[C@H]3C2)nn1 | -54.9
Cc1cc(C)n(CC(C)NC(=O)C2(c3ccc(F)cc3)CC2)n1 (stereo not given) | -44.3
COCC(=O)Nc1ccc(-c2noc([C@@H]3CCCN3)n2)cn1 | 52.6
CCCn1nc2c(cc1=O)CN(c1ncnc3sccc13)CC2 | -82.2
CC(C)(CNC(=O)C(C)(C)c1ccccc1F)C(N)=O | -83
CCCn1cc(NC(=O)c2ccc(S(=O)(=O)CC)cc2)ccc1=O | -1.56
Cc1nc(COC[C@@]23CCC[C@@H]2CN(Cc2cnn(C)c2)C3)cs1 | -28.9
CS(=O)(=O)N1CC2(CCCN(CC3CC3)C2)Cc2ccccc21 (stereo not given) | 69.8

SMILES | INHIBITION [%]
Cc1ccc(C(C(=O)NCCc2nc(C)cc(C)n2)N(C)C)cc1 (stereo not given) | -102
CCc1nc(CN2CCCC(N(C)CCc3cccs3)C2)no1 (stereo not given) | 12.3
CC(=O)N1CCCC(c2cccc(-n3ccnc3)n2)C1 (stereo not given) | -75.7
CN1Cc2nc[nH]c2C[C@H]1C(=O)NC1CCCCC1 | 53
Cc1cc(C(=O)N2CCCC(N3CCNC3=O)C2)nn1C(C)(C)C (stereo not given) | -37.9
C[C@@H]1CN(Cc2cc(C3CCCCC3)no2)CC[C@]1(C)O | -6.78
O=C(CCO)N1CCC2(CCc3ccc(-c4ccoc4)cc32)CC1 | -76.5
CC(=O)N1CCO[C@@H]2CN(S(=O)(=O)C3CC3)C[C@@H]2C1 | -114
O=C(CCc1nnc2ccccn2c1=O)NCc1ccc2c(c1)OCO2 | -108
COc1ccc(CC2CN(C3CCSCC3)CCO2)cc1 (stereo not given) | -96.7
Cc1cnc(NC(=O)c2csc(NCC(C)C)n2)s1 | -175
Cc1cccc(OCC(O)CN2CCN(c3nccs3)CC2)c1 (stereo not given) | -7.68
Cc1cccc(C(C(=O)NC(C)(C)CN2CCOCC2)N(C)C)c1 (stereo not given) | 32
Cn1ccnc1CN1CCC2(CC1)CN(Cc1cccnc1)C(=O)CO2 | -38.8
CCOC1(C)C(=O)c2ccccc2N1Nc1ccccc1C(=O)CC (stereo not given) | -50.6
Cc1n[nH]cc1CNCc1ccnc(OCC(F)(F)F)c1 | -64.7
Nc1nnnn1NCc1cccc(Cl)c1Cl | -65.4
Cc1ccc(CN2CC[C@@H]3[C@@H](CO[C@H]3CN(C)C)C2)o1 | -21.4
Cc1n[nH]c(C)c1C1COCCN1c1ncnc2sccc12 (stereo not given) | -34.7
O=C(c1ccc(F)cc1)N1CC[C@H]2[C@H]1CCN2CC1CCOCC1 | -112
Cc1ccc(S(=O)(=O)N2CC[C@H]3CO[C@H](CN(C)C)[C@H]3C2)cc1 | 12.4
Cc1ccc(CN2C(=O)CCC23CCC(NCC2CCOC2)CC3)cc1 (stereo not given) | -1.23
CCN1CCO[C@]2(CCC[C@H]2COCc2csc(C)n2)C1 | 57.7
CN1CCc2nc(C3CCN(C(=O)CCC4CCCC4)CC3)ncc2C1 | -37.6

Reference: ChEMBL document CHEMBL4513216, “Probing the Open Global Health Chemical Diversity Library for Multistage-Active Starting Points for Next-Generation Antimalarials” (ACS Infect Dis, 2020)
